Screens as filed in PubChem BioAssay.
Hits are enriched below; roughly 3.1% of the tested compounds scored in any of these assays.
UHRF1 binding: human UHRF1 methylated DNA binding inhibitors; Q96T88; UHRF1 binding to methylated oligo, TR-FRET; inhibition, % at 4.4 µM; 0.75% of 370,000 active; AID 687016; in the data active means inhibition above about 21%;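 further: UHRF1 SRA domain binding a hemimethylated CpG hairpin DNA probe; 0% = median of test compound wells and 100% = reference inhibitor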
KLK7 zymogen act: proKLK7 (human) activation, primary screen; 0.9% of 370,000 active; activation, % at 7 µM; P49862; purified proKLK7, EDANS-DABCYL substrate fluorescence; 100% is mature enzyme control, 0% vehicle;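 active means activation above the mean of all tested compounds plus 3 SD, computed per campaign excluding outliers beyond control limits, cut at about 13% in these data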
Neddyl block: blocks human cullin neddylation; AID 651699; TR-FRET cullin neddylation, biochemical; calls only at 25 µM; 0.58% of 360,000 active; in the data active means inhibition above about 36%
Target sequence (P61081 whole entry, looked up): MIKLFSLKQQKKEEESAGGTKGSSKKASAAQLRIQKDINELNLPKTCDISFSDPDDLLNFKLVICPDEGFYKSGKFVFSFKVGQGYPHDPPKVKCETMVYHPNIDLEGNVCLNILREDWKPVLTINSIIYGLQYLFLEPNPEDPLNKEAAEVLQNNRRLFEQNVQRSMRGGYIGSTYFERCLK
Target sequence (Q13564 whole entry, looked up): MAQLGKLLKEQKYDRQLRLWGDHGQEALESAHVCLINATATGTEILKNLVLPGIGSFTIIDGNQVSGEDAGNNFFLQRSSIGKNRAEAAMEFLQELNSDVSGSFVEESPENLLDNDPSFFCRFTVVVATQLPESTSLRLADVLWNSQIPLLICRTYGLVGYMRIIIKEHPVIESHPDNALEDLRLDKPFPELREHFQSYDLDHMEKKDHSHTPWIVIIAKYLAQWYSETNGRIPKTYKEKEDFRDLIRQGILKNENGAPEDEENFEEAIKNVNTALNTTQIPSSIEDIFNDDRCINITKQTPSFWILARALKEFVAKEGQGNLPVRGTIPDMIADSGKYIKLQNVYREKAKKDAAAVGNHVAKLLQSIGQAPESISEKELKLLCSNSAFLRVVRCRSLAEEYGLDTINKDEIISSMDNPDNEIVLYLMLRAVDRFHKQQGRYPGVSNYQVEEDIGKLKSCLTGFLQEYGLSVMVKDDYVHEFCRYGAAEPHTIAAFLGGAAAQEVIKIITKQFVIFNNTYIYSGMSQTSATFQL
Rin1 Abl inh: blocks binding of human Rin1 to Abl; TR-FRET Rin1/Abl binding, biochemical; inhibition, % at 7.35 µM; 0.4% of 360,000 active; in the data active means inhibition above about 5%, passing the limit was not always enough
MBD2 DNA inh: MBD2-methylated oligo binding inhibition. TR-FRET, MBD2 binding to methylated oligonucleotide. inhibition, % at 4.4 µM. 0.31% of 370,000 active. Q9UBB5. AID 686964; in the data active means inhibition above about 13%
LEDGF integ inh: blocks HIV-1 LEDGF/p75-dependent DNA integration; 0.64% of 370,000 active; TR-FRET IN-LEDGF/p75 DNA integration, Eu/Cy5; inhibition, % at 3.7 µM;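 active means inhibition above the screen-wide mean plus 3 SD, cut at about 13% in these data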;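 further: signal is the Cy5 over europium emission ratio at 671 and 618 nm; 0% = plate median of compound wells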
KLK7 act conf: proKLK7 activation, confirmation | shares compounds with KLK7 zymogen act | purified proKLK7, EDANS-DABCYL substrate fluorescence; scaled: vehicle 0, mature enzyme 100 | activation, % at 7 µM | 68% of 3,200 active | AID 686949;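 active means activation, as change over the incubation, above the mean of all tested compounds plus 3 SD, cut at about 13% in these data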
EDANS interfere: optically interferes with EDANS-DABCYL signal, flagging KLK7 hits; shares compounds with KLK7 zymogen act; EDANS-DABCYL substrate fluorescence interference, no enzyme, 4 h; solvent 0%, active enzyme control 100%; activation, % at 7 µM; 80% of 3,200 active; AID 686952;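 active means activation above the all-compound mean plus 3 SD, ignoring values outside control-based bounds, cut at about 4.8% in these data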;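 further: value is the 4 h activation minus the activation read at time zero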
K7 EDANS ctr: counter-screen for kallikrein-7 activators: EDANS-DABCYL interference, dose response; 20% of 250 active; shares compounds with KLK7 zymogen act; AID 720493; EDANS-DABCYL peptide fluorescence interference, no enzyme; EC50, µM;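 active means compounds that raise the fluorescence signal in this interference counterscreen, with EC50 at or below 10 µM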;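 further: intact quenched peptide substrate alone read at 355 nm excitation and 520 nm emission; signal is fluorescence gain from T0 to T4 after four hours at room temperature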
An asterisk follows results filed as active; i = inactive; . = no result given; + = active, no number.

SMILES	UHRF1 binding	KLK7 zymogen act	Neddyl block	Rin1 Abl inh	MBD2 DNA inh	LEDGF integ inh	KLK7 act conf	EDANS interfere	others
Cc1[nH]nc2c1C(c1ccco1)C(C#N)=C(N)O2 (configuration not stated)	-6	-1	i	5	2	3	.	.
Cc1ccc(-c2nnc3n2N=C(c2ccc(-c4ccccc4)cc2)CS3)cc1	-3	0	.	.	-1	5	.	.
Cc1ccc(F)c(S(=O)(=O)NC(=O)C2(C)CCN2C(=O)c2ccc(C(F)(F)F)nc2C)c1 (configuration not stated)	-2	0	i	1	-4	-2	.	.
COc1cc2cc(Oc3ccc4ccc(=O)oc4c3)c(=O)oc2cc1OC1OC(COC(=O)CC(C)(O)CC(=O)O)C(O)C(O)C1O (configuration not stated)	-1	21*	.	2	-3	6	34*	31*
CCN1C/C(=C/c2cccc([N+](=O)[O-])c2)C(=O)/C(=C/c2cccc([N+](=O)[O-])c2)C1	6	-1	i	4	9	-1	.	.
N#Cc1cnn2c(-c3ccc(Cl)cc3Cl)ccnc12	-3	20*	.	4	3	8	21*	22*
Cc1cccc(C2Nc3ccccc3C(=O)N2CCc2ccccc2)n1 (configuration not stated)	7	21*	.	3	5	1	6	11*
COc1cccc(CNC(=O)c2ccc3c(c2)N(C)CCS3)c1OC	-1	38*	.	-6	-3	2	69*	47*	K7 EDANS ctr=>70
COc1ccc(OC)c(S(=O)(=O)NC(=O)C2(C)CCN2C(=O)C2(c3ccc(Cl)cc3)CC2)c1 (configuration not stated)	0	0	i	0	-1	-7	.	.
Nc1nonc1C(=O)NCCNC(=O)c1ccc(Cl)c(Cl)c1	0	0	i	1	1	-3	.	.
CCOC(=O)c1cnc(N)nc1-c1ccccc1	0	0	i	0	2	0	.	.
COc1ccc(NC(=S)N(CCCN2CCC(C)CC2)Cc2cccs2)cc1	-2	-1	i	-2	1	1	.	.
O=C(Nc1nc2c(s1)CN(Cc1ccccc1)CC2)c1cccc(S(=O)(=O)N2CCc3ccccc32)c1	-2	640*	i	-7	3	-1	21*	18*
CC(=O)Oc1ccc(-c2cc3c(OC(C)=O)cc(OC(C)=O)cc3oc2=O)cc1	-3	80*	.	-2	2	-1	63*	72*
COc1cccc(Nc2nc(C(N)Cc3ccc(Cl)cc3)cs2)n1 (configuration not stated)	-1	0	i	-4	-3	13	.	.
C=C(C)Cn1c2ccc(NC(=S)NCc3ccccc3F)cc2c(=O)n1C	-2	-1	.	1	-1	-2	.	.
CNc1cncc(-c2cc(OC)c(OC)c(OC)c2)n1	-1	25*	.	-8	8	-3	16*	22*
O=C(NCCc1ccccc1)/C(=C\c1cccc([N+](=O)[O-])c1)NC(=O)c1ccco1	1	0	i	0	4	-5	.	.
COc1ccc(N/N=C(\C#N)C(N)=O)cc1	-2	0	i	-1	7	-1	.	.
O=C(COC(=O)c1ccccc1NCCO)NCc1cccs1	5	18*	.	3	0	0	19*	21*
C=CCn1c(N)c(C(=O)OCCC)c2nc3ccccc3nc21	-9	60*	.	3	-3	2	52*	50*
CC1(C)CCc2c([nH]c3ccccc3c2=O)O1	-1	0	i	-2	-3	-3	.	.
CCN(CC(=O)NC(C)(C)C)C(=O)CN1c2cccc3cccc(c23)S1(=O)=O	-6	15*	+	0	0	0	0	2
CN1CCSc2ccc(C(=O)Nc3cc(F)ccc3F)cc21	0	16*	.	-1	4	3	11	12*
CC(=O)N(C(C)=O)c1ncnc2c1c(-c1ccc(Cl)cc1)nn2C(C)(C)C	-1	27*	.	-1	-2	6	27*	30*
SMILES	UHRF1 binding	KLK7 zymogen act	Neddyl block	Rin1 Abl inh	MBD2 DNA inh	LEDGF integ inh	KLK7 act conf	EDANS interfere	others
COc1ccc2c(c1)C[C@@H](CON1C(C)(C)CCCC1(C)C)N2S(=O)(=O)c1ccc(C)cc1	-1	.	.	.	-5	6	.	.
CC(=O)Oc1ccc2c3c(c(=O)oc2c1C)CCCC3	0	168*	.	2	0	-6	531*	500*
Nc1ccc(C(=O)N/N=C/c2cn(Cc3ccc(F)cc3)c3ccccc23)cc1	-3	-3	i	3	4	-5	.	.
CCc1cc2c(COC(=O)c3cccc(NS(C)(=O)=O)c3)cc(=O)oc2cc1O	1	54*	.	2	0	3	62*	55*
CCC(=O)Oc1c(C(=O)CC)cc2c(C)cc(=O)oc2c1C	-3	540*	i	-1	8	1	810*	812*
CN1CCN(S(=O)(=O)c2cccc(C(=O)Nc3sc4c(c3-c3nc5ccccc5[nH]3)CCCC4)c2)CC1	-2	50*	i	0	2	1	-4	12*
O=C(COC(=O)c1ccc2c(c1)OCCO2)NCc1ccc(Cl)cc1	-2	1	i	-3	1	2	.	.
COCCNC(=S)NCCCNc1nc2cc3c(cc2cc1C#N)OCO3	-7	25*	.	2	1	-1	14*	19*
O=c1[nH]c2cc3c(cc2cc1CN(Cc1nnnn1C1CCCC1)C1CCCC1)OCCO3	-10	29*	.	-6	1	-2	-1	-2
NC(=O)c1ncn([C@@H]2O[C@H](C(=O)N[C@H](Cc3ccccc3)C(=O)N3CCN(c4ccc(Cl)cn4)CC3)[C@@H](O)[C@H]2O)n1	-3	1	.	.	3	3	.	.
Nc1cnnc(N/N=C\c2ccccc2)c1Cl	-2	13*	i	-3	0	0	2	3
COc1ccc2oc(C(=O)OCC(=O)N3CCCC(C)C3)c(C)c2c1 (configuration not stated)	1	-4	.	-1	6	-5	.	.
N#Cc1cc(C(=O)c2ccccc2O)cn(-c2nccs2)c1=O	-17	13*	i	-3	-1	7	25*	23*
N#Cc1ccc(-c2cccc3nccn23)cc1	-3	78*	.	-6	-3	1	73*	68*
O=C(NC1CCCCN(Cc2ccc(Cl)cc2)C1=O)c1ccc(F)cc1 (configuration not stated)	-4	0	.	.	-5	-1	.	.
CCOc1ccccc1NC(=O)C1CCN(S(=O)(=O)c2cccc3cccnc23)CC1	-1	0	i	6	1	-2	.	.
COc1cccc(N2CC(=O)N(NC(=O)CSc3nc(C)cc(C)c3C#N)CC2=O)c1	-2	71*	i	2	3	-2	42*	45*
COCCN(C(=O)c1ccccc1Oc1ccccc1)c1c(N)n(CC(C)C)c(=O)[nH]c1=O	-3	0	i	3	2	4	.	.
CCn1cc(C2C(C(=O)Nc3ccc(Br)cn3)=C(C)NC3=C2C(=O)CCC3)c(C)n1 (configuration not stated)	3	16*	.	-3	3	2	17*	17*
CCC(CC)C(=O)N(C)c1c(C)nc2c(OCc3ccc(C(F)(F)F)cc3)cccn12	-1	-1	i	1	1	-1	.	.
